# Source: the supplement of paper PMC3334620
# Over roughly 33,000 sequences, “E-score (-0.5 to 0.5)” has its median near -0.036; the highest 2% begin near 0.37. For the sample, the highest values were picked, then their nearest neighbours and some sequences at random.
# Target: T1, Yer064c (UniProt P40041)
# T1 sequence: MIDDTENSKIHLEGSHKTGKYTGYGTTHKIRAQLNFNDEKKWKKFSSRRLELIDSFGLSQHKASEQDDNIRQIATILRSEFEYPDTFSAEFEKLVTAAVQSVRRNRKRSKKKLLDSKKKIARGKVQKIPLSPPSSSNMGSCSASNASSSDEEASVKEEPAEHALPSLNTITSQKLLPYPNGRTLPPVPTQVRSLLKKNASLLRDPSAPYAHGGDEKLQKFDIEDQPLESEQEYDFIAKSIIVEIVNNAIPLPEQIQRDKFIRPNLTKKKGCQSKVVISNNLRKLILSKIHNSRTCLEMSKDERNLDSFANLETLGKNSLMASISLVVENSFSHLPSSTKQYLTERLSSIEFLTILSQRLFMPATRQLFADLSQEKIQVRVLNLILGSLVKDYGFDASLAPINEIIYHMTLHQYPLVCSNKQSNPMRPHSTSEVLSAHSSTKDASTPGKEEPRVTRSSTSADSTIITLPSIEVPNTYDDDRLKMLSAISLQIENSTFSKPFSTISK
# Assay: PBM E-score (8-mer binding enrichment) (E-score (-0.5 to 0.5)); higher = stronger / more preferred TF binding
# Settings: protein concentration: 200 nM; construct: GST-full length
# Protocol: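 Universal 'all 10-mer' protein binding microarrays (Agilent AMADID 015681) probed with GST-tagged S. cerevisiae TFs (full-length or DBD) made by in vitro transcription/translation (PURExpress), about 100-200 nM. Bound TF was detected with fluorescent anti-GST. Each ungapped 8-mer (which stands for itself and its reverse complement) is scored by the PBM enrichment score (E-score), a modified Wilcoxon-Mann-Whitney statistic from -0.5 to +0.5, computed with the Universal PBM Analysis Suite. Scale: above 0.35 generally sequence-specific binding.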
row,Sequence,PBM E-score
1,ACCTGAAA,-0.0522
2,GCGCAGGA,-0.0398
3,TGTCCAAA,-0.0925
4,CATTCGAA,0.0908
5,AGCAACTG,-0.155
6,GAGTTCTA,0.0136
7,AAATGAGG,-0.229
8,GTAGAGCA,-0.0431
9,ATTAGGCC,0.00222
10,CCGGACTA,0.103
11,CTTGATTA,0.303
12,CTGAGTAC,0.291
13,GATCATGC,0.134
14,GTGATTCA,0.474
15,AATAGTCG,0.346
16,ACGATTCG,0.0252
17,TAGCTCCA,-0.0907
18,TGACTCCA,0.479
19,AATCACGT,0.382
20,CCTCATCC,-0.323
21,AGAAGTCA,0.43
22,GTCAGTTA,0.0503
23,CTCATGAC,0.381
24,CTGGTTAA,0.162
25,ATTGACAA,0.0616
26,AGTCCTAA,0.366

row,Sequence,PBM E-score
1,GTCAGTCA,0.451
2,CCGAATCA,0.348
3,AACGTCCG,-0.343
4,ATAGGGGC,-0.262
5,GGTCATGA,0.255
6,TGGCTCAA,0.332
7,TAATCACA,0.419
8,CTCTCGGA,0.144
9,CGAGTCAA,0.444
10,CCAGTCGA,0.00412
11,GTCTATCA,0.0174
12,CCGTCCTC,-0.281
13,CGCGTTCA,0.0376
14,AATCACAA,0.362
15,CGTCATAG,-0.0141
16,GATAGTCA,0.476
17,AAAGACCA,-0.029
18,GCTCCAAC,-0.164
19,GGTCACCA,0.036
20,CAGAGTCA,0.469
21,CTTAGTAA,0.161
22,GGCTATCA,-0.11
23,GATAGGCC,-0.339
24,CTGGCGCC,-0.331
25,TATAATGA,0.256
26,CCGGCAAG,-0.156

row,Sequence,PBM E-score
1,GTTGACAA,-0.00857
2,GCGCTTTA,-0.161
3,AGGGAAGA,-0.0141
4,AACTCCGC,-0.0186
5,CTGATTCA,0.45
6,AGTCACCA,0.469
7,CGAGCAGA,-0.0955
8,ATGTCAGC,-0.0283
9,ACTACGAC,0.302
10,CAGACGAG,-0.0357
11,CTGACCAG,-0.0138
12,TAATCAAA,0.315
13,CGAATCCG,0.0437
14,GACTACCA,0.413
15,AGCTGACG,-0.134
16,CCAGAAAG,0.0675
17,ATGATTCC,0.456
18,AATCAGTA,0.234
19,GGAATCCC,-0.166
20,CCCCAGGC,-0.41
21,CGTCATAC,0.192
22,CATCATCG,0.125
23,CGTGGACA,-0.323
24,ATGGCTTG,-0.159
25,ATGTAATC,0.291
26,CGTCGTCA,-0.142

row,Sequence,PBM E-score
1,AATATGGA,-0.0374
2,GTCATGAC,0.432
3,GAGGACAA,-0.195
4,GGAGTACA,0.129
5,AGTCGCTG,0.303
6,AAGGGTGT,-0.00845
7,GAGATAGA,-0.206
8,CTCACAAA,0.232
9,AGTCAAAA,0.408
10,GAACAAGC,-0.357
11,CTAGTCAG,0.418
12,CGTCTTCA,-0.115
13,GTCCTCGA,0.197
14,CACTACGA,0.0996
15,ATTGAGTG,0.149
16,AATCAGGC,0.306
17,ACCTGGAG,0.0449
18,CACTCAAA,0.107
19,AATTTAGT,0.363
20,AACTACCC,-0.158
21,AAGAGCGG,-0.214
22,AAAAACCT,0.111
23,GACTGGGC,0.0848
24,AGTCAGCG,0.453
25,CCAGATCA,0.058
26,CAAAGTCG,0.167

row,Sequence,PBM E-score
1,ACTCACTA,0.346
2,AACTCAGC,0.022
3,TAGTGCGA,-0.0974
4,CGTGATGA,0.104
5,AATGAGTC,0.485
6,CTGTCATA,0.0424
7,AATGACCG,-0.203
8,CCACTCCA,-0.0978
9,CGTCACGA,-0.0925
10,ACAGTCTC,0.146
11,GCAGAACC,-0.118
12,AGTCACGC,0.469
13,CACTAATA,0.134
14,CACTCATA,0.259
15,ATAGAGTG,0.00994
16,ACTGACAC,0.0326
17,AAACGGTA,0.0163
18,CAAATTTG,0.13
19,CAGGATAA,-0.208
20,ACCAGCGC,-0.221
21,AATCACGC,0.391
22,CTTCTGTA,-0.0492
23,AGTCAATG,0.377
24,ATTGACTC,0.445
25,CGACTAAC,0.43
26,AGAAGTCG,0.207

row,Sequence,PBM E-score
1,CCTAGTCA,0.446
2,AGTCAATA,0.383
3,TATTCCCA,0.00714
4,CAATCATC,0.422
5,CCCTCCCA,-0.298
6,CGATTTAA,0.188
7,AGAGACAG,-0.0696
8,AACTCGCC,-0.0941
9,GATTATGA,0.38
10,GAAGAGTA,0.0801
11,AAACCGGC,-0.0714
12,GACGGTAA,-0.284
13,ACCACGGG,-0.0993
14,GATAGTCC,0.296
15,CACAGTCA,0.411
16,CACTCCGC,-0.0571
17,ACTCACAT,0.35
18,CCGTAGTA,-0.15
19,AGTCAACT,0.424
20,AGTACTCG,0.261
21,CAGACCGC,-0.0824
22,GCGAGTAA,0.206
23,CATCATCC,0.0788
24,ATACTCAT,0.371
25,AAAGTGAC,0.305
26,CAGTAAAG,0.0694

row,Sequence,PBM E-score
1,CACTCATC,0.258
2,AAGACTAG,0.338
3,AGTCTTTA,0.341
4,CAATCACG,0.296
5,GTCTGTCA,-0.107
6,ATCGAGAT,-0.151
7,CCTCATGC,-0.144
8,CATTTCGA,-0.0334
9,ACGTGACG,-0.176
10,GGCAGCAA,-0.355
11,GGTCAACC,-0.0162
12,GCACTCAC,0.0283
13,ATTCATTG,0.214
14,CAACGTAC,-0.0947
15,CGTCACCC,-0.258
16,AGACTCCG,0.367
17,ATGACTGA,0.464
18,GAAGTTAC,0.0811
19,GGGAATAA,-0.128
20,CGTTAGTC,0.45
21,ATTGGTTG,-0.0268
